From PubChem BioAssay
Coupling enz – inhibits coupling enzyme system, counter-screen for aldolase hits; AID 2472; activity change, negative = inhibition, % at 58.2 µM, hits read low; coupling enzyme system counterscreen, AmpLite Red fluorescence; actives 0.67% (n = 290,000); in the data active = activity change below about -30%
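First, compound is pin-transferred into glyceraldehyde-3-phosphate coupling-enzyme reagent at 57.5 uM final and held 10 min at RT. Next, substrate, coupling system and AmpLite Red are added. After 20 min RT, fluorescence (525/598 nm) is read.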
Tau fluor counter – counter-screen for tau fibril formation inhibitors; tau K18 P301L Alexa594 fluorescence, heparin fibrillization; Potency, µM (top dose mostly 57.7 µM); actives 0.93% (n = 280,000); AID 1463; also: nearly all actives have a fitted effect of over 55% in size
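Human tau K18 P301L (15 uM unlabeled, 0.24 uM Alexa 594-labeled) in 100 mM sodium acetate pH 7 with 20 uM heparin, 6 hr at 37 C. ThT 30 uM added, 1 hr ambient; Alexa 594 FP and total fluorescence read at 555/632 nm.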
JMJD2E inh – inhibitors of human JMJD2E histone demethylase | B2RXH2 | JMJD2E catalytic domain, FDH-coupled NADH fluorescence (FDH is formaldehyde dehydrogenase) | Potency, µM (highest dose often 57.1 µM), most hits filed as inhibitors | actives 1.6% (n = 230,000) | AID 2147; active = well fitted inhibition curve with a large enough effect, not every such curve was filed as active; inconclusive = small, poorly fitted or top-dose-only effect, or another doubt; inactive = no such curve, though single readings can be large or run the other way; also: nearly all actives have a fitted effect of over 50% in size
Target sequence (B2RXH2 1-337 limits assumed): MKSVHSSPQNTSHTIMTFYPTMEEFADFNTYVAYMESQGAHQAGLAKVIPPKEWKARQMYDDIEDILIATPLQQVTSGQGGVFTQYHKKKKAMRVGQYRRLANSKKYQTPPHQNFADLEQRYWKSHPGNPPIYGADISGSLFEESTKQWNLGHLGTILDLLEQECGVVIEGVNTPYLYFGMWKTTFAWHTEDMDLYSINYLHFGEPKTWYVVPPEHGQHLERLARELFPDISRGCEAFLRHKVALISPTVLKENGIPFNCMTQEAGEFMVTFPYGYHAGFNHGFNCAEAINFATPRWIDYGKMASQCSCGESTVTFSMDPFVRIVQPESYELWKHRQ
Tau FP inhib – inhibitors of human tau fibril formation | P10636 | K18 P301L tau heparin fibrillization, Alexa594 FP, 6 h | Potency, µM (top dose mostly 57.7 µM), usual class: inhibitors | actives 0.39% (n = 280,000) | AID 1468; also: nearly all actives have a fitted effect of over 55% in size
Target sequence (P10636 561-689 P618L limits assumed): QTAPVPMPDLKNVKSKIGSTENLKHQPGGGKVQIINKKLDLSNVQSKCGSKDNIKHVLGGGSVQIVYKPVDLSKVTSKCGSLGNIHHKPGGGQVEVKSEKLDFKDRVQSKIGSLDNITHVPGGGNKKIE
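Human K18 P301L fragment (15 uM unlabeled plus 0.24 uM Alexa 594-labeled) in 100 mM sodium acetate pH 7 with compound, aggregation induced by 20 uM heparin for 6 hr at 37 C. ThT (30 uM) added for 1 hr, then Alexa 594 FP read.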
Tau fibril ThT – inhibitors of human tau fibril formation, thioflavin T binding; recombinant tau K18 P301L (four-repeat tau fragment), heparin-induced fibrillization, ThT fluorescence; actives 2.1% (n = 270,000); P10636; Potency, µM (top dose mostly 57.4 µM), usual class: inhibitors; also: nearly all actives have a fitted effect of over 55% in size
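In this qHTS, human K18 P301L tau is incubated with compound and heparin for 6 hr at 37 C, and Thioflavin T fluorescence then reports fibril load.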
Sfp inh – inhibitors of Bacillus subtilis Sfp phosphopantetheinyl transferase; Biochemical Sfp PPTase activity, qHTS; Potency, µM, usual class: inhibitors; actives 3.5% (n = 310,000);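 also: the enzyme is Sfp with the accession as filed and its product quenches rhodamine fluorescence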
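Compounds were incubated with enzyme (final 15 nM) for 15 min at room temperature before substrate addition started the reaction. Fluorescence at 525 nm excitation, 598 nm emission was recorded immediately and after 30 minutes.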
Numbers stand for hits; 0 = inactive; ? = inconclusive; - = no result given; ! = not active in a repeat; [ ] = dose if it differs, or a comment. This is a sample that favours compounds with a hit; in the whole collection about 5.3% have one here. Unless noted, calls follow the shape of the dose curve; as a rule, active = well fitted curve in the direction sought with a large enough effect; inconclusive = small, poorly fitted or top-dose-only effect, or another doubt; inactive = no such curve, though single readings can be large; an effect the other way counts as inactive or inconclusive.

SMILES	Coupling enz	Tau fluor counter	JMJD2E inh	Tau FP inhib	Tau fibril ThT	Sfp inh
CN1/C(=C\C(=O)Nc2cccc(Cl)c2)C(C)(C)c2ccccc21	0	14µM[quencher]	?	0	?	0
COc1ccc(-c2noc(CC(=O)Nc3cc(OC)ccc3OC)n2)cc1	-	?	-	0	?	-
O=C(NC(=S)NNC(=O)[C@H]1C[C@@H]1c1ccccc1)c1cccc(F)c1	0	0	0	0	0	32µM
N#C/C(=C\c1ccc(O)c(O)c1)S(=O)(=O)c1ccccc1	0	0	25µM	0	0	0
O=C(CCN1CCN(c2ccccc2)CC1)N/N=C/c1ccccc1O	0	0	28.2µM	0	0	0
CCCOc1ccc(C(=O)NC(=S)NNC(=O)c2c(-c3ccccc3)noc2C)cc1	0	0	11µM	0	?	0
COC(=O)c1ccc(CNCC(O)COc2ccc(-c3ccccc3)cc2)cc1 (stereo not given)	0	-	-	-	-	0
COC(=O)c1scc(C)c1NC(=O)Nc1ccccc1	0	0	0	0	0	0
CCC1CCC2(CC1)NC(CO)(CO)CO2 (stereo not given)	0	0	0	0	0	0
O=[N+]([O-])c1cccnc1-n1cnc2ccccc21	0	0	0	0	0	10µM
CCOC(=O)C1=C(c2ccccc2)N=c2s/c(=C\c3ccc(O)cc3)c(=O)n2C1c1cccs1 (stereo not given)	0	8.91µM[quencher]	0	31.6µM	?	0
CCCn1c(NCc2ccccc2C)nc2ccccc21	-	0	-	0	0	-
CC1(C)C(=O)C(c2ccccc2)=C2CN3C(=O)N(CCc4ccccc4)C(=O)C3(Cc3ccc(C(F)(F)F)cc3)C=C21 (stereo not given)	0	?	0	0	?	0
Cc1ccc(Cn2cc(/C=N/Nc3ccc([N+](=O)[O-])cn3)c3ccccc32)cc1	0	11µM[quencher]	0	0	10µM	0
Cn1c(=O)[nH]c(=O)c2[nH]c(CN3CCN(Cc4ccccc4)CC3)nc21	0	0	0	0	0	0
COc1ccccc1C(=O)Nc1cccc(OCc2cc(=O)n3c4c(sc3n2)CCCC4)c1	-	0	-	0	0	-
COC(=O)C1=C(C(=O)OC)[C@@H]2N(Cc3ccccc3)c3ccccc3[C@@]23C[C@@H](C(=O)OC)N(S(=O)(=O)c2ccc([N+](=O)[O-])cc2)C3=N1	0	0[11.6 µM]	0[11.4 µM]	?	0[11.5 µM]	0
CCCc1cc(C(=O)Cc2ccc(C(=O)OCC)o2)c(O)cc1O	0	?	?	0	?	0
O=C(/C=C/c1cn(CC(O)CN2CCOCC2)c2ccccc12)c1cccs1 (stereo not given)	0	?	0	0	14µM	0
O=[N+]([O-])c1ccc(O)c(/C=N/NC2=NS(=O)(=O)c3ccccc32)c1	0	0	22µM	0	?	0
CC[C@H](C)[C@H](NC(=O)CNC(=O)[C@H](CCCNC(=N)N)NC(=O)[C@H](CO)NC(=O)[C@H](C)NC(=O)[C@H](Cc1ccc(O)cc1)NC(=O)[C@H](Cc1c[nH]c2ccccc12)NC(=O)[C@H](C)NC(=O)[C@@H]1CCCN1C(=O)[C@H](CC(N)=O)NC(=O)[C@@H](NC(=O)[C@H](CC(=O)O)NC(=O)[C@@H]1CCCN1C(=O)[C@@H](N)[C@@H](C)O)[C@@H](C)CC)C(=O)N[C@@H](CCCNC(=N)N)C(=O)N1CCC[C@H]1C(=O)N[C@H](C(=O)NCC(=O)N[C@@H](CCCNC(=N)N)C(=O)N[C@@H](Cc1ccccc1)C(N)=O)C(C)C	0	-	-	-	-	?
CC(=O)c1ccc(NC(=O)Nc2sc3nc4n(c(=O)c3c2C)CCC(C)CC4)cc1 (stereo not given)	-	13µM[quencher]	-	?	?	-
Cc1ccc(-c2cc(C(=O)N(Cc3ccccc3)Cc3ccco3)no2)cc1F	-	0	-	0	0	-
COc1cc(NC(=O)CCS(=O)(=O)c2ccc3c(c2)CC(=O)N3C)cc(OC)c1OC	-	0	-	0	0	-
COc1ccc(/C=C2\SC(=O)N(CC(=O)Nc3cccnc3)C2=O)cc1OC	0	0	0	0	0	45µM
SMILES	Coupling enz	Tau fluor counter	JMJD2E inh	Tau FP inhib	Tau fibril ThT	Sfp inh
Cc1ccc(-c2n[nH]c(=S)n2/N=C/c2c(C)[nH]n(-c3ccccc3)c2=O)cc1	0	0	?	0	?	50µM
COCCN(CC(=O)NC1CCCCC1)C(=O)CSc1nc2ccccc2o1	0	0	0	0	0	0
CCOc1ccc(N2C(=O)/C(=C/c3ccccc3OCC(=O)OC)N(CC(=O)OC)C2=S)cc1	0	0	0	0	0	0
O=S(=O)(NCc1csc(-c2ccccc2)n1)c1ccc(Cl)s1	-35.8	0	0	0	0	0
Cc1cccc(-c2nc(Nc3cccc(O)c3)c3ccccc3n2)c1	0	-	-	-	-	0
COc1cc2[nH]c3c(=O)n(CCN(C(C)C)C(C)C)cnc3c2cc1OC	-45	0	?	0	0	0
O=C(OCC1CCCO1)c1ccc2c(c1)N(Cc1ccccc1F)C(=O)c1ccccc1S2(=O)=O (stereo not given)	-	0	-	0	0	-
CCc1nnc(N/N=C/c2c(F)cccc2Cl)n1N	0	-	-	-	-	0
NN/C(=C\[N+](=O)[O-])Nc1ccccc1	0	?	0	0	?	0
CCN(CC)c1ccc2c(c1)oc(=O)c1c(Cl)cc(=O)oc12	0	0	0	0	0	0
O=C1C(=O)N(c2cccc(Cl)c2)C(c2ccccc2[N+](=O)[O-])/C1=C(\O)c1ccccc1 (stereo not given)	0	0	0	0	?	22µM
C/C(=C\CNc1ncnc2c1ncn2[C@@H]1O[C@H](CO)[C@@H](O)[C@H]1O)CO	0	0	-	0	0	0
COC(=O)CC1=C(C(=O)OC)C(c2ccncc2)C(C#N)=C(N)O1 (stereo not given)	0	0	?	0	?	0
O=C(Nc1ccccc1C(=O)O)c1ccc2ccccc2n1	-39.6	0	0	0	0	?
COc1cc(/C=C2\SC(c3ccccc3)=NC2=O)cc(Cl)c1O	0	?	?	?	4.47µM	7.94µM
COC(=O)CCc1c(C)[nH]c(=S)[nH]c1=O	0	0	0	0	0	89.1µM
CCCCCCCCCCCC(=O)c1c(O)cccc1O	0	13µM[quencher]	0	?	?	0
CCc1ccccc1Nc1ncnc2c1cnn2-c1ccc(Cl)cc1	-	0	-	0	?	-
CCc1ccc(NC(=O)CCn2cnc3ccccc3c2=O)cc1	-	0	-	0	0	-
CCCCC(=O)Nc1nnn(CCC)n1	0	0	0	0	0	0
OC[C@@H]1[C@@H](c2ccc(F)cc2)C(c2ccc(F)cc2)=NN1c1ccccc1	0	28µM[quencher]	-	0	?	0
Cc1ccc(OC(=O)CN2C(=O)c3ccccc3C2=O)cc1C	0	-	-	-	-	0
Cc1cc(C(=O)N/N=C/c2cc(Cl)cc([N+](=O)[O-])c2O)c2ccccc2n1	0	?	5.62µM	0	7.08µM	0
Cc1ccc2sc(-c3ccc(N)cc3)nc2c1	-	?	-	0	4.47µM	-
CCC(=O)N/N=C/c1ccc(-c2ccc([N+](=O)[O-])cc2)o1	0	0	0	0	7.9µM	0
CC(C)C[C@H](NC(=O)[C@H](CC(C)C)NC(=O)[C@H](Cc1ccccc1)NC(=O)[C@@H](N)CO)C(=O)N[C@@H](CCCN=C(N)N)C(=O)N[C@@H](CC(N)=O)C(=O)O	0	-	-	-	-	0
